Where “and” joins values, the source holds several entries; their conditions need not be identical. Equal values may be shown once.
assay: qHTS profiling for inhibitors of Plasmodium falciparum (3D7) proliferation (AID 743322);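 further: infected erythrocytes exposed to compound for 72 h before lysis; 100% = DMSO vehicle wells and 0% = 0.29 µM artemisinin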; conditions: P. falciparum 3D7 proliferation; at 28.7 µM (top of the series) unless noted
Excerpt: Plasmodium falciparum is a virulent malarial parasite that kills 1-2 million people worldwide each year. Transmitted by mosquitoes, the sporozoite form of the parasite enters the blood stream to infect hepatocytes, where they become merozoites that infect red blood cells (erythrocytes). Within erythrocytes, merozoites begin a […] cycle of growth and division, after which the parasite is released to infect new red blood cells. Gametocytes, which form within erythrocytes as well, circulate in the bloodstream and are ingested by the mosquito, thereby completing the life cycle. To profile malarial isolates for differential chemical responses and to identify inhibitors of malarial growth, an assay that measures P. falciparum growth and replication within erythrocytes was employed. This assay uses a DNA binding fluorescent dye (SYBR Green) to detect parasite DNA following cell lysis. Because mature erythrocytes lack DNA, only Plasmodium-derived DNA is detected.
The SYBR Green viability assay was adapted from a method described previously (Plouffe et al., 2008). For screening 3 ul culture medium was dispensed into 1536 well black clear bottom plates (Aurora Biotechnologies) using a Multidrop Combi (Thermo Fisher Scientific Inc.), 23 nL compounds in DMSO were added by a pin tool (Kalypsys), and 5 ul of erythrocytes infected with P. falciparum (0.3% parasitemia, 2.5% hematocrit final concentration) were added. The plates were incubated at 37 C in a humidified incubator in 5% CO2 for 72 h, and 2 ul lysis buffer (20 mM Tris HCl, 10 mM EDTA, 0.16% saponin, 1.6% triton X, 10X SYBR Green I supplied as 10,000X […] by Invitrogen) was added to each well. The plates were mixed for 25 sec with gentle shaking and incubated overnight at room temperature in the dark. The following morning, fluorescence intensity at 485(14) nm excitation and 535(25) nm emission wavelengths was measured on an EnVision (Perkin Elmer) plate reader. Plate reads were normalized relative to the control inhibitor (0.29 uM artemisinin) and vehicle (DMSO) wells present on each plate and then corrected by an algorithm using vehicle-only control plates at the beginning and end of the compound plate stack.

Question: With Cc1cc2c(F)c(Oc3ncnn4cc(OC[C@@H](C)O)c(C)c34)ccc2[nH]1 as the compound, how does the remaining parasite growth % (stronger effect = lower value) read?
Answer: 101%

Question: Which remaining parasite growth % (stronger effect = lower value) does the source give for C[C@]12CCC(=O)C=C1CC[C@@H]1[C@@H]2[C@@H](O)C[C@@]2(C)[C@H]1CC[C@]2(O)C(=O)CO here?
Answer: 98.9%

Question: For COc1cc(F)c(F)c(Nc2ccc(I)cc2F)c1NS(=O)(=O)C1(C[C@H](O)CO)CC1, which remaining parasite growth % (stronger effect = lower value) is on record?
Answer: 83.5%

Question: For Cn1cc(-c2ccc3nnc(C(F)(F)c4ccc5ncccc5c4)n3n2)cn1, which remaining parasite growth % (stronger effect = lower value) is on record?
Answer: 40.4%

Question: With C[C@@H]1CN(Cc2ccc(F)cc2)[C@@H](C)CN1C(=O)c1cc2c(C(=O)C(=O)N(C)C)cn(C)c2cc1Cl as the compound, how does the remaining parasite growth % (stronger effect = lower value) read?
Answer: 69.2%

Question: With O=C(Nc1cccnc1)N1CCC(Cc2cccc(Oc3ccc(C(F)(F)F)cn3)c2)CC1 as the compound, how does the remaining parasite growth % (stronger effect = lower value) read?
Answer: 8.79%

Question: With COc1cc2c(cc1OC)CN(CCc1ccc(NC(=O)c3cccc4c(=O)c5cccc(OC)c5[nH]c34)cc1)CC2 as the compound, how does the remaining parasite growth % (stronger effect = lower value) read?
Answer: -0.733%

Question: Which remaining parasite growth % (stronger effect = lower value) does the source give for CNC(=O)c1ccc(C)c(-n2c(C)cc(OCc3ccc(F)cc3F)c(Br)c2=O)c1 here?
Answer: 91.9%

Question: Which remaining parasite growth % (stronger effect = lower value) does the source give for CCn1c(-c2nonc2N)nc2cnc(Oc3cccc(NC(=O)c4ccc(OCCN5CCOCC5)cc4)c3)cc21 here?
Answer: 15.3%

Question: Which remaining parasite growth % (stronger effect = lower value) does the source give for C#Cc1cccc(Nc2ncnc3cc(OCCOC)c(OCCOC)cc23)c1 here?
Answer: 12.2%

Question: For CC(C)(C)OC(=O)CN(Cc1ccc(Cl)cc1)Cc1ccc([N+](=O)[O-])s1, which remaining parasite growth % (stronger effect = lower value) is on record?
Answer: 2.82%

Question: With COc1ccc(COc2cc3oc(=O)c4cc(C(C)O)ccc4c3cc2OC)cc1 (stereo not given) as the compound, how does the remaining parasite growth % (stronger effect = lower value) read?
Answer: 75.7%

Question: With COc1cccc2cc(-c3nc(C4CCC(C(=O)O)CC4)n4ncnc(N)c34)[nH]c12 (stereo not given) as the compound, how does the remaining parasite growth % (stronger effect = lower value) read?
Answer: 64.8%

Question: For O=C1[C@H](Cc2ccc(O)cc2)N2C(=O)CCN(C(=O)NCc3ccccc3)[C@H]2CN1Cc1cccc2ccccc12, which remaining parasite growth % (stronger effect = lower value) is on record?
Answer: 32.3%

Question: For COCC(=O)NCC=Cc1ccc2ncnc(Nc3ccc(Oc4ccc(C)nc4)c(C)c3)c2c1, which remaining parasite growth % (stronger effect = lower value) is on record?
Answer: 28.2%

Question: For CCCc1nc2c(C)cc(-c3nc4ccccc4n3C)cc2n1Cc1ccc(-c2ccccc2C(=O)O)cc1, which remaining parasite growth % (stronger effect = lower value) is on record?
Answer: 103%

Question: With Cn1c(=O)c(F)c(Nc2ccc(I)cc2F)c2c(=O)n(C[C@@H](O)CO)cnc21 as the compound, how does the remaining parasite growth % (stronger effect = lower value) read?
Answer: 83.3%

Question: Which remaining parasite growth % (stronger effect = lower value) does the source give for S=C(NCc1ccc2c(c1)OCO2)N1CCN(c2ncnc3c2oc2ccccc23)CC1 here?
Answer: 75.4%

Question: With c1ccc(-c2nn3c(c2-c2ccnc4cc(OCCN5CCOCC5)ccc24)CCC3)nc1 as the compound, how does the remaining parasite growth % (stronger effect = lower value) read?
Answer: 81.9%

Question: With CC(=O)NC(C)c1ccc(Oc2ccc(OC(C)C)cc2)cc1 (stereo not given) as the compound, how does the remaining parasite growth % (stronger effect = lower value) read?
Answer: 69.9%

Question: With NC(=O)C1CCCc2c1[nH]c1ccc(Cl)cc21 (stereo not given) as the compound, how does the remaining parasite growth % (stronger effect = lower value) read?
Answer: 100%

Question: For CCC(C)(C)C(=O)O[C@H]1C[C@@H](C)C=C2C=C[C@H](C)[C@H](CC[C@@H]3C[C@@H](O)CC(=O)O3)[C@H]21, which remaining parasite growth % (stronger effect = lower value) is on record?
Answer: 116% [at 9.63 µM]

Question: For Cc1ccccc1C(C(=O)NC1CCCC1)N(C(=O)Cn1cnc2ccccc21)c1cccc(F)c1 (stereo not given), which remaining parasite growth % (stronger effect = lower value) is on record?
Answer: 45.1%

Question: For Cc1cccc(-c2[nH]c(C(C)(C)C)nc2-c2ccc3nccnc3c2)n1, which remaining parasite growth % (stronger effect = lower value) is on record?
Answer: 54.8%

Question: With O=C(OCC#CCSc1nnc(-c2ccc3ccccc3c2)o1)c1cc2ccccc2s1 as the compound, how does the remaining parasite growth % (stronger effect = lower value) read?
Answer: 117%

Question: With COc1ccc(C2=N[C@H](c3ccc(Cl)cc3)[C@H](c3ccc(Cl)cc3)N2C(=O)N2CCNC(=O)C2)c(OC(C)C)c1 as the compound, how does the remaining parasite growth % (stronger effect = lower value) read?
Answer: 52.3%

Question: Which remaining parasite growth % (stronger effect = lower value) does the source give for CS(=O)(=O)c1ccc(C(=O)Nc2ccc(Cl)c(-c3ccccn3)c2)c(Cl)c1 here?
Answer: 105%

Question: With Nc1nc2[nH]cc(CCc3ccc(C(=O)N[C@@H](CCC(=O)O)C(=O)O)cc3)c2c(=O)[nH]1 as the compound, how does the remaining parasite growth % (stronger effect = lower value) read?
Answer: 14.6%

Question: With Cc1cc(SCc2sc(-c3ccc(C(F)(F)F)cc3)nc2C)ccc1OCC(=O)O as the compound, how does the remaining parasite growth % (stronger effect = lower value) read?
Answer: 106% and 98.8%

Question: With Cc1cc(-c2nnc3n2CCCCC3)c(C)n1-c1ccc(F)cc1 as the compound, how does the remaining parasite growth % (stronger effect = lower value) read?
Answer: 7.99%

Question: With CCc1cc(Nc2nccc(-c3c(-c4ccc(OC)c(C(=O)Nc5c(F)cccc5F)c4)nc4ccccn34)n2)c(OC)cc1N1CCC(N2CCN(S(C)(=O)=O)CC2)CC1 as the compound, how does the remaining parasite growth % (stronger effect = lower value) read?
Answer: -0.479%

Question: With O=c1[nH]c(-c2ccc(C(F)(F)F)cc2)nc2c1CSCC2 as the compound, how does the remaining parasite growth % (stronger effect = lower value) read?
Answer: 106%

Question: With CCc1cncnc1N1CCN(Cc2nc3ccc(C(F)(F)F)cc3[nH]2)CC1 as the compound, how does the remaining parasite growth % (stronger effect = lower value) read?
Answer: 24.3%

Question: For Cc1ccc2c(c1)C(=O)[C@@]1(O)CCN(c3ccccc3)C1=N2, which remaining parasite growth % (stronger effect = lower value) is on record?
Answer: 104%

Question: With CCN(CC)CCCC(C)Nc1ccnc2cc(Cl)ccc12 (stereo not given) as the compound, how does the remaining parasite growth % (stronger effect = lower value) read?
Answer: 0.37%

Question: For N#Cc1ccc(C(c2ccc(C#N)cc2)n2cncn2)cc1, which remaining parasite growth % (stronger effect = lower value) is on record?
Answer: 85.5%

Question: Which remaining parasite growth % (stronger effect = lower value) does the source give for COc1cc2nccc(Oc3ccc(NC(=O)NC4CC4)c(Cl)c3)c2cc1C(N)=O here?
Answer: 63.1%

Question: With Clc1ccc(Nc2nnc(Cc3ccncc3)c3ccccc23)cc1 as the compound, how does the remaining parasite growth % (stronger effect = lower value) read?
Answer: -0.114%

Question: With CN([C@@H](Cc1ccc(OS(=O)(=O)c2cccc3cnccc23)cc1)C(=O)N1CCN(c2ccccc2)CC1)S(=O)(=O)c1cccc2cnccc12 as the compound, how does the remaining parasite growth % (stronger effect = lower value) read?
Answer: 0.0531% and -0.942%

Question: Which remaining parasite growth % (stronger effect = lower value) does the source give for CCN(c1ccccc1)c1cc(NC)[n+](C)c(C)n1 here?
Answer: 76.6%

— PubChem BioAssay (NCATS)
